HT1080 IDH1KD tx – HT-1080 IDH1 knockdown cell toxicity (counter line); AID 686971; Potency, µM (highest dose often 46.1 µM), without a hit: at the top dose activity, negative = toxicity, most hits filed as cytotoxic; 360,000 tested, 2% active; HT-1080 IDH1 knockdown viability, ATP luminescence, 48 h;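 further: 0% = DMSO wells and -100% = cell-free medium wells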
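HT-1080-IDH1KD cells (IDH1 knocked down), 750/well in RPMI with 5% FBS, treated with compound 48 h at 37 degrees C. Viability by CellTiter-Glo luminescence, normalised to DMSO and no-cell wells; concentration-response curves classed.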
DT40 TDP1 no CPT – qHTS for Inhibitors of human tyrosyl-DNA phosphodiesterase 1 (TDP1): qHTS in cells in absence of CPT | DT40 Tdp1-/- hTDP1 cells, no CPT, ATP luminescence, 48 h | Potency, µM (series often up to 46.2 µM), for inactives: at the highest dose activity change, negative = growth inhibition, usual class: inhibitors | 420,000 tested, 15% active; further: nearly all actives have a fitted effect of over 55% in size
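Cells were dispensed at 400 per well, compounds added by pin tool, plates incubated ≥48 hr at 37 °C, then CellTiter-Glo added for 30 min at room temperature before luminescence reading. Line: DT40 Tdp1-/- complemented with hTDP1; camptothecin omitted.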
DT40 TDP1 CPT – DT40-hTDP1 cell growth loss with CPT; chicken DT40 Tdp1-/-;hTDP1 cells + 20 nM CPT, ATP luminescence, 48 h; Potency, µM (series often up to 46.2 µM), without a hit: top-dose activity change, negative = growth inhibition, actives largely listed as inhibitors; 420,000 tested, 12% active; further: nearly all actives have a fitted effect of over 55% in size
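Cell growth measured by CellTiter-Glo luminescence after a minimum 48 h, 37 C compound exposure with 20 nM CPT in Tdp1-knockout DT40 cells stably expressing hTDP1, seeded 400/well; qHTS titration format.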
HT1080NT lethal – kills 2HG-producing HT-1080-NT fibrosarcoma cells; HT-1080-NT fibrosarcoma viability, CellTiter-Glo ATP luminescence, 48 h; Potency, µM (series often up to 46.1 µM), for inactives: at the highest dose activity, negative = less viability, actives largely listed as cytotoxic; 360,000 tested, 1.6% active; AID 686970;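 further: NT is the 2HG producing partner of a matched IDH1 knockdown line; 0% = DMSO-treated cells and -100% = media-only wells without cells; nearly all actives have a fitted effect of over 55% in size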
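Luminescent CellTiter-Glo readout after 48 hours of compound exposure at 37 degrees C defined viability of HT-1080-NT cells. Activity was normalized to DMSO wells and cell-free media wells; concentration-response curves were fitted and assigned curve classes.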
KB-3-1 tox – kills parental KB-3-1 adenocarcinoma cells. 400,000 tested, 1.4% active. KB-3-1 viability, CellTiter-Glo ATP luminescence, 72 h. Potency, µM (titrated, usually from 46.1 µM), actives largely listed as cytotoxic; further: nearly all actives have a fitted effect of over 60% in size
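KB-3-1 cells, DMEM (no phenol red) + 10% FBS; compound by pin transfer, 72 h, 37 °C. Readout: CellTiter-Glo luminescence after 10 min. Data normalized, curve-fitted.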
KB-V1 cytotox – KB-V1 MDR subline cytotoxicity. KB-V1 MDR cells viability, CellTiter-Glo, 72 h. Potency, µM (doses to about 46.1 µM), usual class: cytotoxic. 400,000 tested, 3.4% active. AID 1347076; further: nearly all actives have a fitted effect of over 60% in size
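Cells of the MDR subline KB-V1 are plated, dosed with compound at multiple concentrations, and incubated 72 h at 37 degrees C; CellTiter-Glo is then added and luminescence read after 10 min.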
An asterisk follows results filed as active; i = inactive; ? = inconclusive; nt = not tested or not shown; [ ] = another dose, or the depositor's remark. An excerpt weighted towards active compounds, which were near 19% of everything screened. The call rests on the fitted dose curve; in most records, active means well fitted curve in the direction sought with a large enough effect; inconclusive means small, poorly fitted or top-dose-only effect, or another doubt; inactive means no such curve, though single readings can be large; an effect the other way counts as inactive or inconclusive. Unless noted, on the % scale 0 is the no-effect control and ±100 the full control effect; potency means the concentration at half of the fitted maximal effect.

SMILES | HT1080 IDH1KD tx | DT40 TDP1 no CPT | DT40 TDP1 CPT | HT1080NT lethal | KB-3-1 tox | KB-V1 cytotox
COc1cc(/C=C/c2ccc3cccc(O)c3n2)cc(Br)c1OC | ? | 18.4µM* | 11.6µM* | ? | 14.6µM* | ?
CC(C)C[C@H]1COc2cc(N3CCN(Cc4ccccc4F)CC3)ccc2S(=O)(=O)N1 | 1.7% | ? | ? | -5.5% | ? | i
Cc1cc(OCC(=O)NCCCN2CCOCC2)c2c(C)cc(=O)oc2c1 | -0.7% | 15.4% | 10.7% | -1.0% | i | i
Cc1ccc(OCC(O)CNCc2ccccc2)cc1C (stereo not drawn) | -12.2% | ? | ? | -3.0% | i | i
CCOC(=O)c1c(C)nc2sc3c(=O)n(-c4ccc(C)cc4)cnc3c2c1-c1ccc(OC)cc1 | 7.6% | -11.1% | -8.9% | 3.2% | i | i
Cc1nc2c(C(=O)N(C)Cc3ccccc3)c[nH]n2c(=O)c1Cc1ccc(Cl)cc1 | nt | ? | 18.4µM* | nt | ? | i
O=c1c(=Nc2ccccc2O)c(=O)c2ccccc12 | ? | 11.6µM* | 7.31µM* | -24.6% | i | i
COc1ccc2c3c(cccc13)C(=O)CC2 | ? | 20.6µM* | 18.4µM* | ? | i | ?
CCc1ccc(N2C(=O)CS(=O)(=O)C23C(=O)N(Cc2ccccc2F)c2ccccc23)cc1 (stereo not drawn) | nt | ? | ? | nt | i | i
Cc1ccccc1CNC(=O)CN(c1cccc(C)c1C)S(C)(=O)=O | nt | ? | -27.0% | nt | i | i
COc1ccc2c(CNC3CCCCCC3)c(C(=O)O)n(Cc3ccc(C)cc3)c2c1 | nt | ? | 25.9µM* | nt | i | i
CC(O)(COc1ccccc1)c1ccc2c(c1)CN(Cc1cccc3ncccc13)CCO2 (stereo not drawn) | nt | ? | -11.3%[9.04 µM] | nt | nt | nt
O=C(Nc1ccc(F)cc1)Nc1cc(OCC(F)(F)F)cc(OCC(F)(F)F)c1 | 8.2µM* | 4.61µM* | 2.59µM* | 7.31µM* | 6.51µM* | ?
CN(CC(=O)Nc1ccccc1Br)C(=O)c1cccnc1Nc1cccc(C(F)(F)F)c1 | ? | ? | ? | ? | i | ?
CCCCN1C[C@H](Cc2ccccc2)[C@@H](CC(=O)Nc2ccccc2)C1=O | -3.6% | ? | 16.4µM* | -1.1% | ? | ?
COc1cccc(/C=C(\C#N)c2nc3ccccc3[nH]2)c1OCC(=O)O | -3.0% | 11.1% | -2.6% | -2.0% | i | ?
O=C(CSc1nc2ccccc2c(=O)n1CCCN1CCOCC1)Nc1ccc(F)c(Cl)c1 | ? | ? | ? | ? | i | i
CCOC(=O)c1sc(NC(=O)Cc2ccccc2OC)nc1C | 0.1% | -25.3% | -7.0% | -0.1% | i | i
COCCNC(=O)C1(C)CCCN(C(=O)c2ccc(F)cc2Cl)C1 (stereo not drawn) | 9.3% | -4.5% | 6.6% | 28.9% | i | i
CCCCC(=O)Nc1ccc(OCc2cc(=O)n3c(C)csc3n2)cc1 | nt | ? | ? | nt | i | i
CC(C)(C)c1ccc(Oc2ccc(NC(=O)CCC(=O)OCC(=O)c3ccccc3)cc2)cc1 | nt | 13µM* | 14.6µM* | nt | i | i
C/C(O)=C(\N=Nc1cc(C)ccc1O)C(N)=O | -4.3% | 20.6µM* | ? | -6.9% | i | i
CCC(C)NC(=S)N(Cc1cc2cc(C)ccc2n2nnnc12)CC(C)(C)NC(C)C (stereo not drawn) | 1.8% | 16.4µM* | 16.4µM* | 9.5% | ? | i
Cc1ccccc1NC(=O)CCC(=O)N1CCSc2ccccc21 | nt | ? | -26.5% | nt | nt | nt
O=C(N/N=C/c1ccc([N+](=O)[O-])o1)c1ccc(O)cc1 | 6.51µM* | 2.86µM* | 2.86µM* | 5.8µM* | ? | ?
SMILES | HT1080 IDH1KD tx | DT40 TDP1 no CPT | DT40 TDP1 CPT | HT1080NT lethal | KB-3-1 tox | KB-V1 cytotox
Cc1c(C(=O)NCCc2ccc(Cl)cc2)cccc1-n1cnc2cccnc21 | nt | 13µM* | 14.6µM* | nt | i | i
COc1cc(NC(=O)CSc2nc3nc(C)c(Cc4ccccc4)c(C)n3n2)cc(OC)c1OC | nt | 20.6µM* | 20.6µM* | nt | i | i
Fc1ccc2[nH]c(-c3cccs3)cc2c1 | nt | -7.1% | -5.5% | nt | i | i
O=C1OC(c2ccccc2)(c2ccc(O)cc2)c2ccccc21 (stereo not drawn) | ? | ? | ? | 20.6µM* | i | i
COc1ccc(NS(=O)(=O)c2ccc3c(c2)NC(=O)CCS3)cc1Cl | -2.6% | 18.4µM* | 20.6µM* | 0.4% | ? | i
CCCCOc1ccc(S(=O)(=O)NCc2csc(C)n2)cc1 | -21.8%[9.24 µM] | 23.1µM* | 13µM* | ? | 18.4µM* | ?
C#CCn1c(=NC(=O)c2ccc(Cl)s2)sc2cccc(OC)c21 | 9.6% | ? | ? | -0.9% | i | i
CNc1nc(NCc2ccccc2)c2ccccc2n1 | ? | 4.61µM* | 13µM* | ? | ? | i
CCCSc1nnc(-c2cccc(S(=O)(=O)N(C)C)c2)n1-c1cc(OC)ccc1OC | 8.4% | 11.2µM* | 11.2µM* | 9.3% | i | ?
COc1ccccc1-c1cc(NC(C)=O)c2ncc(-c3cccc(C(F)(F)F)c3)n2c1 | ? | 20.6µM* | 23.1µM* | ? | i | i
O=C(NC1CCN(C(=S)Nc2ccccc2Cl)CC1)C1CCCCC1 | 6.3% | -17.9% | 4.5% | 8.4% | i | ?
COc1ccc(/C=N/NC(=O)c2ccc(Cl)cc2Cl)cc1COC(C)=O | -9.2% | ? | ? | -25.6% | ? | ?
CC(=O)Nc1ccc(NC2=CC(=O)c3ccccc3C2=O)cc1 | ? | -6.0% | 12.6% | ? | i | i
COc1ccccc1C(=O)NCC(=O)N/N=C/c1cc(Br)ccc1OCc1ccccc1 | -4.4% | 23.1µM* | ? | -8.8% | i | i

Screening data (PubChem)
